Results on 35 compounds are retold here after PubChem BioAssay (NCATS).

Calls of active or inactive are those of the source. Calls come from the whole dose curve; as a rule, active = well fitted curve in the direction sought with a large enough effect; inactive = no such curve, though single readings can be large or run the other way.

Chain of Alpha-galactosidase (Coffea arabica) (Q42656 whole entry, looked up): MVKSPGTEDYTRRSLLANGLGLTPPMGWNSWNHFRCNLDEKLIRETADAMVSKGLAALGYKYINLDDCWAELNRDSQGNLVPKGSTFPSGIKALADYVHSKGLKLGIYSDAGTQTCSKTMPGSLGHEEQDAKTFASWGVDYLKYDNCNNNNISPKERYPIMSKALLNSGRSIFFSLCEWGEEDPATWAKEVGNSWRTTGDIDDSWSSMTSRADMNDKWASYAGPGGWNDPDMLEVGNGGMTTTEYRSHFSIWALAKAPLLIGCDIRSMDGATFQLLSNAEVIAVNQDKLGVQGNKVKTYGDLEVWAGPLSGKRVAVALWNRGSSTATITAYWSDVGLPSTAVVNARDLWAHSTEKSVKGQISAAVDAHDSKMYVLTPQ

This assay deals with Alpha-galactosidase (Coffea arabica) (UniProt Q42656). Briefly: Counterscreen for Glucocerebrosidase Inhibitors: qHTS Assay for Coffee Bean alpha-Galactosidase at pH 5.9 (AID 998). Conditions: coffee bean alpha-galactosidase enzyme assay; series mostly up to 76.9 µM. An outline of the steps:
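In 50 mM citric acid pH 5.9 with 0.005% Tween-20, coffee bean enzyme hydrolyses 80 uM 4-MU alpha-D-galactopyranoside over 20 min at RT. Activity is normalized to controls; AC50 comes from Hill-modelled concentration-response data.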
(The purpose of a counterscreen is to sort out artefacts and off-target activity.)
For the compound `CCCCc1oc2ccccc2c1C(=O)c1cc(I)c(OCCN(CC)CC)c(I)c1`, the compound was classed as inactive.

`NS(=O)(=O)Cc1noc2ccccc12`: the compound was classed as inactive.

Take `Nc1nc2c(ncn2COC(CO)CO)c(=O)[nH]1`: the call was inactive.

In the case of `NC(=O)NO`, the outcome was inactive.

Regarding `O=C(CCCN1CCC(O)(c2ccc(Cl)cc2)CC1)c1ccc(F)cc1`, the outcome was inactive.

For the compound `Cc1[nH]c(=O)c(C#N)cc1-c1ccncc1`, the compound was classed as inactive.

In the case of `CN(C)C(=O)C(CCN1CCC(O)(c2ccc(Cl)cc2)CC1)(c1ccccc1)c1ccccc1`, the outcome was inactive.

`O=C1NC(=O)C(c2ccccc2)(c2ccccc2)N1`: the compound was classed as inactive.

Turning to `Cc1nc2n(c(=O)c1CCN1CCC(c3noc4cc(F)ccc34)CC1)CCCC2`, the compound was classed as inactive.

For the compound `CC(C)NCC(O)COc1cccc2[nH]ccc12` (stereo not given), the outcome was inactive.

As to `CCN(CC)CCOC(=O)C1(C2CCCCC2)CCCCC1`, the result was inactive.

As for `CCN(CC)CCNC(=O)c1cc(Cl)c(N)cc1OC`, the call was inactive.

For `COC(=O)Nc1nc2ccc(C(=O)c3cccs3)cc2[nH]1`, the compound was classed as inactive.

In the case of `CCC1(c2ccccc2)C(=O)NCNC1=O`, the result was inactive.

Regarding `Cc1ccc(S(=O)(=O)NC(=O)NN2CCCCCC2)cc1`, the compound was called inactive.

Consider `CC[N+](C)(C)c1cccc(O)c1`, for which the compound was classed as inactive.

With `NC(=O)OCC(COC(N)=O)c1ccccc1`, the compound was called inactive.

For `CC(=O)CCCCn1c(=O)c2c(ncn2C)n(C)c1=O`, the compound was called inactive.

As for `OCCN1CCN(CCCN2c3ccccc3Sc3ccc(C(F)(F)F)cc32)CC1`, the call was inactive.

As to `Cn1ccc2cc3c(cc21)CCN3C(=O)Nc1cccnc1`, the call was inactive.

For the compound `COc1cc2c(c(OC)c1OC)-c1ccc(OC)c(=O)cc1[C@@H](NC(C)=O)CC2`, the compound was called inactive.

Take `COc1cc(Cc2cnc(N)nc2N)cc(OC)c1OC`: the result was inactive.

For `CC/C(=C(\c1ccccc1)c1ccc(OCCN(C)C)cc1)c1ccccc1`, the call was inactive.

Turning to `CCCC(CCC)C(=O)O`, the call was inactive.

With `CN(C)CCCN1c2ccccc2CCc2ccc(Cl)cc21`, the call was inactive.

As to `CC(C)OC(=O)C(C)(C)Oc1ccc(C(=O)c2ccc(Cl)cc2)cc1`, the compound was called inactive.

For `CN1CCC[C@@H]1CCO[C@](C)(c1ccccc1)c1ccc(Cl)cc1`, the call was inactive.

On to `Cc1c(OCC(F)(F)F)ccnc1CS(=O)c1nc2ccccc2[nH]1` (stereo not given), for which the result was inactive.

For the compound `COc1ccc(Cl)cc1C(=O)NCCc1ccc(S(=O)(=O)NC(=O)NC2CCCCC2)cc1`, the call was inactive.

In the case of `N=c1nc(N2CCCCC2)cc(N)n1O`, the compound was called inactive.

For `O=c1n(CCCN2CCN(c3cccc(Cl)c3)CC2)nc2ccccn12`, the result was inactive.

Regarding `NNCCc1ccccc1`, the outcome was inactive.

For the compound `NC12CC3CC(CC(C3)C1)C2`, the outcome was inactive.

For `Cc1oncc1C(=O)Nc1ccc(C(F)(F)F)cc1`, the call was inactive.

In the case of `CN(C)CCC=C1c2ccccc2CCc2ccccc21`, the call was inactive.
